PubChem BioAssay (Tox21)
A number with no mark means an inactive call. Records with an inconclusive call do not appear. Entries that show only a call come without a potency. Calls of active or inactive are those of the source. Unless noted, calls come from the whole dose curve; as a rule, active = well fitted curve in the direction sought with a large enough effect in the repeat runs; inconclusive = weak or mixed curves; inactive = no such curve, though single readings can be large; an effect the other way counts as inactive or inconclusive.

How the values were obtained:
[1] = qHTS assay to identify small molecule agonists of the estrogen receptor alpha (ER-alpha) signaling pathway in the presence of an antagonist - cell viability counter screen (AID 1259386);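 note: cells exposed to compounds for 22 h at 37 °C before the viability read; nearly all actives have a fitted effect of over 30% in size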; note: potency is the fitted concentration of half-maximal effect
Summary of the method: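 VM7Luc4E2 cells (endogenous full-length ER-alpha, 4×ERE-luciferase) were held 5 days in phenol red-free medium with 10% charcoal-stripped FBS, plated, then given 10.0nM ICI-182,780 and compounds at 15 concentrations for 22hr at 37C; viability read by CellTiter-Fluor fluorescence.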

[2] = molecular target: Progesterone receptor (Homo sapiens) (UniProt P06401); assay: qHTS assay to identify small molecule agonists of the progesterone receptor (PR) signaling pathway (AID 1346784; calls by dose curve; note: nearly all actives have a fitted effect of over 30% in size)
Sequence of Progesterone receptor (Homo sapiens) (P06401 whole entry, looked up): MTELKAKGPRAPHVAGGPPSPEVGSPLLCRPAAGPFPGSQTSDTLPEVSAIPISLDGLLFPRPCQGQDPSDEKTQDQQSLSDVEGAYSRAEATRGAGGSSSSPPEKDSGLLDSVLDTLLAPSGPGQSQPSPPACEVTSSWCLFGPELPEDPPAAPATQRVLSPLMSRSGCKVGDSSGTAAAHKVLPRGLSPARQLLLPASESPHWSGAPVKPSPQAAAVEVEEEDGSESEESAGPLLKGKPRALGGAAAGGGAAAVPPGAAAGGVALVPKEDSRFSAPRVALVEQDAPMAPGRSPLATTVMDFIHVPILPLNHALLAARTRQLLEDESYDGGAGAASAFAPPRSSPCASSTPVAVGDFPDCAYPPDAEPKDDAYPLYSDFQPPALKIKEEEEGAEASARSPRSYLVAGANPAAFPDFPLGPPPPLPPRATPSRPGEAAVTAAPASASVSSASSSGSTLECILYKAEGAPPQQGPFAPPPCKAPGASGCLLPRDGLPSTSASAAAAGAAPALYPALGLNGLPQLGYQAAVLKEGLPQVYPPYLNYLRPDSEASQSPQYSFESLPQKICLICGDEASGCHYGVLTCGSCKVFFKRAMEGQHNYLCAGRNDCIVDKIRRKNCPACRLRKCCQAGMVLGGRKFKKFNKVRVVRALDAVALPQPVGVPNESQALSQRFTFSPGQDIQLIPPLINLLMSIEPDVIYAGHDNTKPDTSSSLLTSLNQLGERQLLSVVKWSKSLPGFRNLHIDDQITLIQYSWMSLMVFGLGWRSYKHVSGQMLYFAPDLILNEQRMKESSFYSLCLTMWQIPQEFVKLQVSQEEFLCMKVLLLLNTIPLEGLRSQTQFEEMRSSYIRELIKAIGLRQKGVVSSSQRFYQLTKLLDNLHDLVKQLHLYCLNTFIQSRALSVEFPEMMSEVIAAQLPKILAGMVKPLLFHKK
Summary of the method: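 Using charcoal-stripped serum (2%) to limit endogenous steroids, PR-UAS-bla HEK 293T cells received compounds for 16 hr at 37C after 6 hr plating; beta-lactamase FRET fluorescence was recorded following 2 hr substrate loading at room temperature.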

[3] = qHTS assay to identify small molecule antagonists of the progesterone receptor (PR) signaling pathway - cell viability counter screen (AID 1346798); note: nearly all actives have a fitted effect of over 50% in size; note: potency is the fitted concentration of half-maximal effect
Summary of the method: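 ATP content as viability readout: CellTiter-Glo luminescence, 30 min room temperature, in PR-UAS-bla HEK293T cells after 16 hr compound/R5020 treatment at 37C and 5% CO2.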

[4] = qHTS assay to identify small molecule agonists of the progesterone receptor (PR) signaling pathway - cell viability counter screen (AID 1346799; calls by dose curve; note: nearly all actives have a fitted effect of over 45% in size; note: potency is the fitted concentration of half-maximal effect)
Summary of the method: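 Cytotoxicity in PR-bla HEK293T cells: 16 h compound, 37C; CellTiter-Glo added post-FRET read; luminescence after 30 min RT.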

[5] = qHTS assay to identify small molecule antagonists of the TGF-beta/Smad signaling pathway - cell viability counter screen (AID 1346824); note: nearly all actives have a fitted effect of over 50% in size
Summary of the method: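 Cytotoxicity counter-screen run in the same wells as the beta-lactamase Smad reporter read: CellTiter-Glo luminescence after 30 min at room temperature. HEK 293T SBE-bla cells had 5 hr compound exposure at 37 C with TGF-beta1 (0.25 ng/mL stock).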

[6] = qHTS assay to identify small molecule agonists of the TGF-beta/Smad signaling pathway - cell viability counter screen (AID 1346829); note: top concentration of the series differs between compounds; nearly all actives have a fitted effect of over 45% in size
Summary of the method: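 SBE-bla HEK 293T cells plated overnight, compound exposure 5 hr at 37 C. Viability read in the same wells by CellTiter-Glo luminescence after 30 min at room temperature, following the beta-lactamase read.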

[7] = qHTS assay to identify small molecule agonists of the TGF-beta/Smad signaling pathway (AID 1346859; active = well fitted activation curve with a large enough effect in the signal ratio in the repeat runs, not every such curve was filed as active; the % refers to the signal ratio; note: series mostly up to about 77 µM)
Summary of the method: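 Stable Smad binding element-beta-lactamase HEK 293T cells; 5 hr compound exposure at 37 C under 5% CO2; 2 hr room-temperature substrate step; fluorescence excited at 405 nm, collected at 460 nm and 530 nm.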

[8] = molecular target: Thyrotropin-releasing hormone receptor (Homo sapiens) (UniProt P34981); assay: qHTS assay to identify small molecule agonists of the thyrotropin-releasing hormone receptor (TRHR) signaling pathway (AID 1346891; calls by dose curve; note: series mostly up to about 58 µM)
Sequence of Thyrotropin-releasing hormone receptor (Homo sapiens) (P34981 whole entry, looked up): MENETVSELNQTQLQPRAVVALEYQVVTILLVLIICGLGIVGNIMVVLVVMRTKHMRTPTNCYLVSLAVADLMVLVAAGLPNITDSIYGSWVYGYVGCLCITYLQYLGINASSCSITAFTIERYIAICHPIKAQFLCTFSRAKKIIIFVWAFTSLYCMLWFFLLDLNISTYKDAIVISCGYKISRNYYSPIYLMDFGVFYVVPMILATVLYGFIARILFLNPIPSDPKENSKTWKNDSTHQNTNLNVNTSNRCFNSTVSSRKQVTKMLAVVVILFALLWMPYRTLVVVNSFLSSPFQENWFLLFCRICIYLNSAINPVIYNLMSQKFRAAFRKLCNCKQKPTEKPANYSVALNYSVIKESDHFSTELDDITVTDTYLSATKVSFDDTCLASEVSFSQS
Summary of the method: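 In 1536-format, 1500 TRHR-Hek293 cells per well grew 18 h, took up calcium dye for 2 h at 37 °C, received compound, and were read kinetically; 15-point titrations, triplicates.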

[9] = Human pregnane X receptor (PXR) small molecule agonists, qHTS cell viability counter screen (AID 1346977); note: nearly all actives have a fitted effect of over 50% in size; note: potency is the fitted concentration of half-maximal effect
Summary of the method: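 Readout is CellTiter-Fluor fluorescence from PXR-Luc HepG2 cells. Plated cells rested 5hr, then were treated with compounds for 24hr at 37C and 5% CO2, with reagent present during the last hour.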

[10] = Caspase-3/7 induction in HepG2 cells by small molecules, qHTS assay (AID 1346978); note: nearly all actives have a fitted effect of over 15% in size
Summary of the method: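 Caspase-3/7 induction was measured by Caspase-Glo 3/7 luminescence (30 min, room temperature) after a 17 hr compound exposure of wild-type HepG2 cells seeded at 2,000 per well and pre-incubated 5 hr.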

[11] = Caspase-3/7 induction in CHO-K1 cells by small molecules, qHTS cell viability counter screen (AID 1346979); note: nearly all actives have a fitted effect of over 35% in size; note: potency is the fitted concentration of half-maximal effect
Summary of the method: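 To flag cytotoxic compounds, treated CHO-K1 wild-type cells were given CellTiter-Fluor at 16hr and read fluorescently after 1hr at 37C; the caspase-3/7 luminescence was measured in these same wells.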

[12] = Caspase-3/7 induction in CHO-K1 cells by small molecules, qHTS assay (AID 1346980); note: nearly all actives have a fitted effect of over 15% in size
Summary of the method: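 Luminescent Caspase-Glo 3/7 read (30min, room temperature) quantified apoptosis induction. Cells were wild-type CHO-K1, treated with compound for 17hr at 37 C and 5% CO2.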

[13] = Caspase-3/7 induction in HepG2 cells by small molecules, qHTS cell viability counter screen (AID 1346981); note: nearly all actives have a fitted effect of over 30% in size; note: potency is the fitted concentration of half-maximal effect
Summary of the method: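 Wild-type HepG2 cells (2,000/well) were allowed to settle for 5 hr at 37 C, 5% CO2, then dosed with compounds in DMSO by pin transfer. After 16 hr at 37 C, CellTiter-Fluor was added and fluorescence read 1 hr later.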

[14] = molecular target: Nuclear receptor subfamily 1 group I member 2 (Homo sapiens) (UniProt O75469); assay: Human pregnane X receptor (PXR) small molecule agonists, qHTS assay (AID 1346982); note: nearly all actives have a fitted effect of over 35% in size; note: potency is the fitted concentration of half-maximal effect
Sequence of Nuclear receptor subfamily 1 group I member 2 (Homo sapiens) (O75469 whole entry, looked up): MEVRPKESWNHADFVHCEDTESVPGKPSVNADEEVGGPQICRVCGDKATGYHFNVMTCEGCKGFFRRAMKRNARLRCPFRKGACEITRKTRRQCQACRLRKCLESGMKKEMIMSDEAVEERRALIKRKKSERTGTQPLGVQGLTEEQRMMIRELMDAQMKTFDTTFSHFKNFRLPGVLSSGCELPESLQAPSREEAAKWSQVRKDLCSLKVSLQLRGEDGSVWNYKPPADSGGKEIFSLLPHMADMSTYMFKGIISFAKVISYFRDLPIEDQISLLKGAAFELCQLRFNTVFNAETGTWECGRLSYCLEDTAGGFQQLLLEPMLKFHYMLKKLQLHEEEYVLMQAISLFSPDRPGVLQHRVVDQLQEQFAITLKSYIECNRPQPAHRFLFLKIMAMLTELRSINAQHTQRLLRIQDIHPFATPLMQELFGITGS
Summary of the method: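 PXR-Luc HepG2 cells (CYP3A4 promoter-driven luciferase) were seeded in medium with 5% charcoal-stripped FBS, left 5 hr at 37 C, then exposed to compounds in DMSO for 24 hr. Luminescence was read after ONE-Glo addition.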

[15] = molecular target: Nuclear receptor subfamily 1 group I member 2 (Homo sapiens) (UniProt O75469); assay: Human pregnane X receptor (PXR) activation by small molecules, qHTS assay (AID 1346985); note: nearly all actives have a fitted effect of over 40% in size
Summary of the method: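 DPX-2 cells (HepG2 co-transfected with a PXR response element and a CYP3A4-promoter luciferase construct) were seeded at 2,000 per well, rested 5 hr at 37C, then exposed to DMSO-dissolved compounds for 24 hr. Activation was read as luciferase luminescence.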

[16] = molecular target: Thyrotropin-releasing hormone receptor (Homo sapiens) (UniProt P34981); assay: qHTS assay to identify small molecule antagonists of the thyrotropin-releasing hormone receptor (TRHR) signaling pathway (AID 1346877; active = well fitted inhibition curve with a large enough effect in the repeat runs, not every such curve was filed as active; note: series mostly up to about 51 µM)
Summary of the method: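 TRHR-expressing HEK293 cells were seeded, cultured 18 h at 37 °C, then loaded with calcium dye for 2 h. Compounds were pre-incubated 5 min at room temperature before 1 nM TRH (final) was added, and kinetic fluorescence was recorded for 3 min.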

[17] = molecular target: Nuclear receptor subfamily 1 group I member 2 (Rattus norvegicus) (UniProt Q9R1A7); assay: Rat pregnane X receptor (rPXR) activation by small molecules, qHTS assay (AID 1346983); conditions: rPXR luciferase reporter cells, One-Glo luminescence, 24 h; max activation: stronger effect = higher value; note: nearly all actives have a fitted effect of over 20% in size
Sequence of Nuclear receptor subfamily 1 group I member 2 (Rattus norvegicus) (Q9R1A7 whole entry, looked up): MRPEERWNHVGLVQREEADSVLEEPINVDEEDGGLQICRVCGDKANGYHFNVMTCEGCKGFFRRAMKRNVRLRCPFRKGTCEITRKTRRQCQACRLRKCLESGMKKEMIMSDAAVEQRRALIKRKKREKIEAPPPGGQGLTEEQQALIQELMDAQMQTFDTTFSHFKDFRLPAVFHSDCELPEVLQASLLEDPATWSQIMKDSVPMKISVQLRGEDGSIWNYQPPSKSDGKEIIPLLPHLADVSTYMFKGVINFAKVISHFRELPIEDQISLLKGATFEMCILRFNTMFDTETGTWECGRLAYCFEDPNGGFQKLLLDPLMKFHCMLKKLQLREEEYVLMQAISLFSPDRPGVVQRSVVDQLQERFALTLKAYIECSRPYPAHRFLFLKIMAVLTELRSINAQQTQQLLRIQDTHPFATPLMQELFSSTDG
Summary of the method: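 Luminescent readout (One-Glo luciferase, 30 min room temperature) followed 24 hr compound treatment at 37 C of rPXR cells plated 2,000 per well and preincubated 5hr; qHTS format with compounds delivered in DMSO.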

[18] = molecular target: Cytochrome P450 2D6 (Homo sapiens) (UniProt P10635); assay: Cytochrome P450 Family 2 Subfamily D Member 6 (CYP2D6) small molecule antagonists: luciferase reporter qHTS assay (AID 1671196); note: nearly all actives have a fitted effect of over 50% in size; note: potency is the fitted concentration of half-maximal effect
Sequence of Cytochrome P450 2D6 (Homo sapiens) (P10635 whole entry, looked up): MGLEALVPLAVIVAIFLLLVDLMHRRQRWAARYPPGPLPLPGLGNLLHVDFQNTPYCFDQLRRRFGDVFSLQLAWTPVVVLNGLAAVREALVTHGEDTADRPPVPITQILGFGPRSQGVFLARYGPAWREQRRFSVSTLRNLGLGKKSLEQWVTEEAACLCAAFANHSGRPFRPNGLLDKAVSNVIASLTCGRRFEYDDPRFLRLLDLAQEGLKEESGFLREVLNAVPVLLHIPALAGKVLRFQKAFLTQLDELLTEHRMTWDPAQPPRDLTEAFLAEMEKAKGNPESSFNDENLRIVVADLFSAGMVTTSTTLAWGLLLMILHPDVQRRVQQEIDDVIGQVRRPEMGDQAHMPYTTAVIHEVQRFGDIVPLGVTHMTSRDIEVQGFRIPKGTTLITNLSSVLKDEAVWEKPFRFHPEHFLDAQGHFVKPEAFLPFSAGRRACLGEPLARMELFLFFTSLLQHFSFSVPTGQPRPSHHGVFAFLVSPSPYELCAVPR
Summary of the method: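 CYP2D6 enzyme–substrate mix was held with compound for 10 min at room temperature, then NADPH regeneration solution was added and the reaction ran 1 h at room temperature. Luciferin product was detected by luminescence after 20 min with detection reagent.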

Row | SMILES | Potency [1] | outcome [2] | Potency [3] | Potency [4] | Potency [5] | Potency [6] | outcome [7] | Potency [8] | Potency [9] | outcome [10] | Potency [11] | Potency [12] | Potency [13] | Potency [14] | Potency [15] | outcome [16] | max activation [17] | Potency [18]
1 | c1ccc(-c2nc[nH]c2-c2ccccc2)cc1 | inactive | inactive | inactive | inactive | inactive | inactive | inactive | inactive | inactive | inactive | inactive | inactive | inactive | inactive | inactive | – | – | –
2 | C=Cc1c(C)c2cc3[nH]c(cc4nc(cc5nc(cc1[nH]2)C(C)=C5CCC(=O)O)C(CCC(=O)O)=C4C)c(C)c3C=C | 26.6 µM (active) | inactive | inactive | inactive | inactive | inactive | inactive | inactive | – | inactive | 21.1 µM (active) | inactive | 13.3 µM (active) | inactive | inactive | inactive | -1.27% | –
3 | CC1=CCC(C(C)C)C=C1 (centres undefined) | inactive | inactive | – | inactive | inactive | inactive | inactive | – | inactive | inactive | inactive | inactive | inactive | 30.6 µM (active) | – | – | – | 71 µM (active)
4 | c1ccc(CNCc2ccccc2)cc1 | inactive | inactive | inactive | inactive | inactive | inactive | inactive | – | inactive | inactive | inactive | – | inactive | inactive | – | – | – | 1.12 µM (active)
5 | Cc1cccc(OCCOc2cccc(C)c2)c1 | inactive | inactive | – | inactive | inactive | inactive | inactive | inactive | inactive | inactive | inactive | inactive | inactive | 18.3 µM (active) | – | inactive | – | inactive
6 | CCOC(=O)[C@H](CCc1ccccc1)N[C@H]1CCc2ccccc2N(CC(=O)O)C1=O | inactive | inactive | 21.1 µM (active) | 21.1 µM (active) | inactive | inactive | – | inactive | 26.6 µM (active) | – | 23.7 µM (active) | inactive | – | 23.7 µM (active) | – | inactive | – | –
